Bioassay records as filed in PubChem.
TEAD-YAP inh: TEAD-YAP interaction inhibition. inhibition, % at 9.12 µM. HEK-TIYL cells, TEAD-Gal4/YAP UAS-luciferase luminescence. 640,000 compounds, 1.4% hits. AID 1259422; in the data active = inhibition above about 32%;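 also: 0% = median of test compound wells and 100% = reference inhibitor wells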
FBW7 act: human FBW7 E3 ligase activation, primary screen. AlphaScreen FBW7–phospho-cyclin E peptide binding, activator screen. AID 1259310. Q969H0. normalized activity (activation), % at 26.1 µM. 650,000 compounds, 0.13% hits; in the data active = normalized activity above about 1.9%;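 also: purified mutant Fbw7 with reduced substrate affinity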
Target sequence (Q969H0 whole entry, looked up): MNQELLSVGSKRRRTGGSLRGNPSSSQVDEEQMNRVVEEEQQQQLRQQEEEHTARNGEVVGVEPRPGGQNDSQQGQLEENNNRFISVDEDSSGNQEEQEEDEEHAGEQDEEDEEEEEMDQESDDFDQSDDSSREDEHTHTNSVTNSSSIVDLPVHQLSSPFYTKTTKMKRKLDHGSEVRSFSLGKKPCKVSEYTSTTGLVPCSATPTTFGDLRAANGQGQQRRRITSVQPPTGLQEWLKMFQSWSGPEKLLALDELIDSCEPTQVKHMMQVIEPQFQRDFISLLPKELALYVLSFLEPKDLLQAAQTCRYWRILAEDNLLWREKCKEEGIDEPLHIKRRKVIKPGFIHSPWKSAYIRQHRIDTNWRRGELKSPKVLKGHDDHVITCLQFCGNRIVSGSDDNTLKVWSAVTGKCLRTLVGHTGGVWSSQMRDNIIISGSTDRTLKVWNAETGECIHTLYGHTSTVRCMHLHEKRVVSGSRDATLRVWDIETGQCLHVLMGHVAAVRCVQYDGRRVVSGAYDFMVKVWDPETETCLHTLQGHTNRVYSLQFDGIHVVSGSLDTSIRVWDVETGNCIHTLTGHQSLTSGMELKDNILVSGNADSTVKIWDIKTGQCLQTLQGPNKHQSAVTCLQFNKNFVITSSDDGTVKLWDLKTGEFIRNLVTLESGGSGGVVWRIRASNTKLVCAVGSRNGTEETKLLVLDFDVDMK
GPR151 ag: activators of human GPR151. PathHunter beta-arrestin GPR151 cells, luminescence. Q8TDV0. activation, % at 11.2 µM. 650,000 compounds, 1% hits. AID 1508602; in the data active = activation above about 4.9%;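 also: 0% = median of compound wells and 100% = cells with positive control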
MITF primary: inhibitors of human MITF; AlphaScreen MITF homodimerization, bead proximity signal; inhibition, % at 2.6 µM; 650,000 compounds, 0.91% hits; in the data active = inhibition above about 50%;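 also: 0% = vehicle wells with protein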
MITF inh conf: confirmation of human MITF inhibitors; shares compounds with MITF primary; AlphaScreen MITF homodimerization, biotin/His-MITF beads; inhibition, % at 2.6 µM; 4,700 compounds, 16% hits; AID 1259372;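 active = inhibition above a cutoff derived from the DMSO control wells, cut at about 28% in these data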;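 also: 0% = MITF dimer wells with DMSO only; inhibitors lower the bead chemiluminescence by keeping MITF from dimerizing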
AS interf DR: AlphaScreen optical interference, dose response counter-screen; shares compounds with MITF primary; AlphaScreen optical interference counterscreen, cell-free; IC50, µM; 480 compounds, 6% hits; AID 1259373; call rule not given here
AS interf ctr: AlphaScreen optical interference, counter-screen; shares compounds with MITF primary; LysRS AlphaScreen counterscreen, signal interference, triplicate; inhibition, % at 2.6 µM; 4,700 compounds, 7.6% hits; AID 1259376;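 active = inhibition above a cutoff derived from the DMSO control wells, cut at about 30% in these data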
* marks the source's active call; other numbers are inactive results; ! = not confirmed by another sample. Sampled rows, rich in hits. Any-hit rate of the full collection: about 3.5%.

`CCc1ccc(CN2CCN(C3CCC(C)CC3)CC2)cc1` (stereo not given) gave TEAD-YAP inh -4, FBW7 act 0, GPR151 ag 0, MITF primary 69*, MITF inh conf 0 and AS interf ctr 5.
For COc1ccc(-c2cc(-c3ccccc3)nc(SCC(C)=O)c2C#N)cc1 the results were TEAD-YAP inh 8, FBW7 act 0, GPR151 ag -1 and MITF primary -9.
`Cc1ccc(C(=O)Nc2ccc3c(c2)oc2ccccc23)o1` gave TEAD-YAP inh -69, FBW7 act 0, GPR151 ag -1 and MITF primary 13.
`COc1ccc(C(=O)NC2CCCCC2)cc1S(=O)(=O)N1CCC(C)CC1` gave TEAD-YAP inh 0, FBW7 act 0, GPR151 ag 0, MITF primary 67*, MITF inh conf 10 and AS interf ctr 13.
CCOC(=O)C1=C(C)NC2=C(C(=O)CC(c3ccc(OC)cc3)C2)C1c1ccccc1OC(C)C (stereo not given) was read as TEAD-YAP inh -5, FBW7 act 0, GPR151 ag 1 and MITF primary 17.
Screening O=S(=O)(NCc1ccccc1)c1ccc(S(=O)(=O)NCc2ccncc2)cc1 returned TEAD-YAP inh 29, FBW7 act 0, GPR151 ag 3 and MITF primary 5.
CC(NC(=O)CC(C(=O)N1CCc2ccccc21)n1ccnc1)C12CC3CC(CC(C3)C1)C2 (stereo not given) was read as TEAD-YAP inh -5, FBW7 act 0, GPR151 ag 0 and MITF primary -5.
`O=C(CSc1nnnn1-c1ccccc1)Nc1cc(Cl)ccc1O` gave TEAD-YAP inh 3, FBW7 act 0, GPR151 ag 4 and MITF primary 5.
`Cc1ccc(OCCCC(=O)Nc2ccccc2)c(C)c1` gave TEAD-YAP inh 9, FBW7 act 0, GPR151 ag -1 and MITF primary 7.
CCc1cc2c(cc3c(=O)n(CC(=O)N(CC)Cc4ccccc4)ncn32)s1 was read as TEAD-YAP inh 2, FBW7 act 0, GPR151 ag 1, MITF primary 71*, MITF inh conf 13 and AS interf ctr 9.
COc1ccc(CN2CCN(Cc3ccncc3)CC2)cc1OCc1ccccc1 was read as TEAD-YAP inh 1, FBW7 act 0, GPR151 ag 1, MITF primary 63*, MITF inh conf -6 and AS interf ctr -1.
Screening CCC(Sc1nc2cc(C(=O)NCCc3ccc(OC)c(OC)c3)ccc2c2nc3ccccc3n12)C(=O)NCCCOC (stereo not given) returned TEAD-YAP inh 21, FBW7 act 0, GPR151 ag 0 and MITF primary 3.
For c1ccc(-c2cc(N3CCC4(CC3)OCCO4)nc(-c3ccccn3)n2)nc1 the results were TEAD-YAP inh 68*, FBW7 act -1, GPR151 ag 1, MITF primary 114*, MITF inh conf 116* and AS interf ctr 100*.
For Cc1cc(/C=C2\NC(=S)NC2=O)c(C)n1-c1ccc(N2CCOCC2)cc1 the results were TEAD-YAP inh 0, FBW7 act 0, GPR151 ag -1 and MITF primary 11.
CC(C)CNC(=O)c1cn(C2CCCCC2)cc(C(=O)NCCc2cccnc2)c1=O was read as TEAD-YAP inh -43, FBW7 act 0, GPR151 ag -1, MITF primary 51*, MITF inh conf 3 and AS interf ctr 0.
`Ic1ccc(OCCNC2CCCC2)cc1` gave TEAD-YAP inh 12, FBW7 act 0, GPR151 ag -1, MITF primary 59*, MITF inh conf -19 and AS interf ctr -3.
For O=C(/C=C/c1cn(-c2nc(-c3ccccc3)c3cc(Br)ccc3n2)[n+](-c2ccccc2)c1)c1ccccc1 the results were TEAD-YAP inh -18, FBW7 act 0, GPR151 ag -1, MITF primary 77*, MITF inh conf 6 and AS interf ctr 10.
Screening COc1ccc(CN2CCC(C(=O)NCc3ccc(C)cc3)CC2)cc1 returned TEAD-YAP inh -1, FBW7 act 0, GPR151 ag 2, MITF primary 77*, MITF inh conf -7 and AS interf ctr -5.
CC(C)(C)c1csc(CN2CCN(CC(=O)N3CCOCC3)CC2)n1 was read as TEAD-YAP inh -3, FBW7 act 0, GPR151 ag -1, MITF primary 54*, MITF inh conf 0 and AS interf ctr 4.
`Cc1nc(N2CCC(C)CC2)nc(NCc2ccccc2)c1[N+](=O)[O-]` gave TEAD-YAP inh 0, FBW7 act 1, GPR151 ag 0 and MITF primary -2.
`O=C(CCc1nnc(-c2ccccc2)o1)NCc1nc2ccccc2s1` gave TEAD-YAP inh -4, FBW7 act 0, GPR151 ag -1 and MITF primary -1.
Screening O=C(Nc1nncs1)c1ncoc1-c1cccs1 returned TEAD-YAP inh 8, FBW7 act 0, GPR151 ag -1 and MITF primary -16.
`c1ccc2c(c1)OCCC2Nc1ncnc2sc3c(c12)CCC3` (stereo not given) gave TEAD-YAP inh 7, FBW7 act 0, GPR151 ag 2 and MITF primary 9.
`C=CCc1cc(C)ccc1OCCCN1CC(C)OC(C)C1` (stereo not given) gave TEAD-YAP inh -15, FBW7 act 0, GPR151 ag -1, MITF primary 53*, MITF inh conf 2 and AS interf ctr -1.
For O=C(Nn1c(SCc2cccc([N+](=O)[O-])c2)nc2ccccc2c1=O)c1ccccc1 the results were TEAD-YAP inh -35, FBW7 act 0, GPR151 ag 2 and MITF primary 9.
Screening O=C(c1cccc(Cl)c1)N1CCN(c2ccc([N+](=O)[O-])c(NCc3ccco3)c2)CC1 returned TEAD-YAP inh -18, FBW7 act 0, GPR151 ag 1 and MITF primary 10.
COc1cc2nc(Nc3ccncn3)nc(Nc3ccccc3)c2cc1OC was read as TEAD-YAP inh -18, FBW7 act 1, GPR151 ag 1 and MITF primary 3.
CCOC(=O)c1ccc(NC(=S)NNC(=O)c2ccccn2)cc1 was read as TEAD-YAP inh 6, FBW7 act -1, GPR151 ag 0, MITF primary 116*, MITF inh conf 114* and AS interf ctr 100*.
For C=CCc1cc(C)ccc1OCCCCN1CCOCC1 the results were TEAD-YAP inh 3, FBW7 act 0, GPR151 ag -2, MITF primary 56*, MITF inh conf 15 and AS interf ctr 19.
`CN(CCc1ccccn1)Cc1c[nH]c2ccccc12` gave TEAD-YAP inh -6, FBW7 act 0, GPR151 ag -2, MITF primary 74*, MITF inh conf 6 and AS interf ctr 5.
